Source: PubChem (National Center for Advancing Translational Sciences (NCATS))
AmpC inh detg: blocks E. coli AmpC beta-lactamase in detergent assay | P00811 | Potency, µM (series often up to 114 µM), for the others: at the highest dose activity change, negative = inhibition, actives largely listed as inhibitors | 370,000 tested, 0.041% active | AmpC hydrolysis of nitrocefin, absorbance 480 nm, 0.01% Triton;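 further: potency means the concentration at half of the fitted maximal effect; 0% = no-compound wells and -100% = no-enzyme wells; nearly all actives have a fitted effect of over 25% in size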
Target sequence (P00811 whole entry, looked up): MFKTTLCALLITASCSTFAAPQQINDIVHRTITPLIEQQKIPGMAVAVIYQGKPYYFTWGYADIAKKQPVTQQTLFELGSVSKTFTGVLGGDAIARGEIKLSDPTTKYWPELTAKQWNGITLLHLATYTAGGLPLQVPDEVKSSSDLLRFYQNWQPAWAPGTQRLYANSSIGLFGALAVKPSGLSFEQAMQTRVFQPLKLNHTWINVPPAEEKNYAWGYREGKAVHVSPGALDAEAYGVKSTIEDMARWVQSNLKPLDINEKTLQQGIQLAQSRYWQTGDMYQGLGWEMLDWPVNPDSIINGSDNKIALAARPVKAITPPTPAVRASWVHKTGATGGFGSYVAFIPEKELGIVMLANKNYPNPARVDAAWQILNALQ
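20 mM phosphate pH 7.0 + 0.01% (detergent screen) or 0.0001% Triton X-100; 5.3 nM AmpC reagent; cpd preinc 15 min RT; nitrocefin (800 uM stock) to start; A480 q20 s × 4 min; Activity was normalised to no-enzyme and no-compound control wells.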
HCV inhibitor: HCV inhibition; AID 651820; Huh7.5.1 HCVcc-Cre infection, luciferase reporter, 44 h; 340,000 tested, 3.4% active; Potency, µM (doses to about 41.8 µM), inactives show at the highest dose activity change, negative = inhibition, usual class: inhibitors; further: potency means the concentration at half of the fitted maximal effect
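A cell-based infection assay in which seeded cells (1,000 per well) receive test compound after 4 h, are inoculated with HCVcc-Cre at approximately 0.5 moi, and are incubated 44 h before luminescence detection.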
HCMV inh: inhibitors of human cytomegalovirus; HFF cells, HCMV-luciferase reporter, 72 h; hits give low values; activity change, negative = inhibition, % at 57.5 µM; 410,000 tested, 4.5% active; AID 1259415; in the data active means activity change below about -60%; inconclusive means no clear call, values can overlap the other calls; inactive means above about -39%
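Compounds were evaluated in HFFs infected with an HCMV luciferase reporter virus (MOI 1 PFU/cell). Luciferase in lysates collected 72 h post infection served as the replication measure.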
FMDV inh: antivirals against foot and mouth disease virus | FMDV antiviral cell-based qHTS | Potency, µM (highest dose often 57.9 µM), for inactives: top-dose activity change, negative = inhibition, most hits filed as inhibitors | 410,000 tested, 1.2% active; calls by dose curve; tested in HEK293T cells; further: read-out not given here; potency means the concentration at half of the fitted maximal effect; nearly all actives have a fitted effect of over 45% in size
AmpC inh no detg: inhibitors of E. coli AmpC beta-lactamase without detergent. AmpC nitrocefin hydrolysis, absorbance 480 nm, 0.0001% Triton. 330,000 tested, 0.52% active. P00811. Potency, µM (doses to about 57.1 µM), for the others: at the highest dose activity change, negative = inhibition, hits mostly inhibitors. AID 485341;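 further: potency means the concentration at half of the fitted maximal effect; plate controls were no compound for no effect and no enzyme for full effect; nearly all actives have a fitted effect of over 20% in size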
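20 mM phosphate pH 7.0 + 0.01% (detergent screen) or 0.0001% Triton X-100; 5.3 nM AmpC reagent; cpd preinc 15 min RT; nitrocefin (800 uM stock) to start; A480 q20 s × 4 min; Activity was normalised to no-enzyme and no-compound control wells.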
Starred values were filed as active, the others as inactive; ? = inconclusive; / = no result shown; + = active, no number; [ ] = dose if it differs, or a comment. A selection: hits, their analogues and other compounds. The true share with any hit is near 7.3%. Unless noted, the call rests on the fitted dose curve; in most records, active means well fitted curve in the direction sought with a large enough effect; inconclusive means small, poorly fitted or top-dose-only effect, or another doubt; inactive means no such curve, though single readings can be large; an effect the other way counts as inactive or inconclusive. Unless noted, on the % scale 0 is the no-effect control and ±100 the full control effect.

SMILES	AmpC inh detg	HCV inhibitor	HCMV inh	FMDV inh	AmpC inh no detg
CCOC(=O)c1ccc(N2CCN(c3ccccc3F)CC2)c(NC(=O)Nc2ccc(Cl)c(Cl)c2)c1	-1.4%	/	-22.9	25.1µM*	/
CCOc1ccc(CNC(=O)C2CCN(S(=O)(=O)c3cn(C)cn3)CC2)cc1	14.4%	/	7.1	-5.4%	/
O=[N+]([O-])c1cc(C(F)(F)F)ccc1N1CCN(S(=O)(=O)c2ccc3ccccc3c2)CC1	1.1%	6.31µM*	-69.0*	?	-50.2%
O=C(c1ccc(F)cc1F)N1CCCC(c2nc(-c3ccc(F)cc3)no2)C1 (stereo not drawn)	-14.8%	11.2µM*	-22.2	-36.2%	83.6%
CC(C)Cc1nc2oc3c(Cl)ncnc3c2c2c1CCCC2	2.6%	-14.8%	29.2	?	-19.2%
CC(=O)N1CCc2cc(S(=O)(=O)N3c4ccccc4CC3C)ccc21 (stereo not drawn)	?	?	-77.1*	/	-5.2%
CC(C)C(NS(=O)(=O)c1ccc2c(c1)oc(=O)n2C)C(=O)NCCc1ccccc1 (stereo not drawn)	-13.9%	/	8.6	-10.1%	/
COc1ccc(NC(=S)NCCc2ccc(F)cc2)c(OC)c1	-7.3%	-14.1%	0.7	6.8%	-23.9%
CC1=C(c2ccc(C)c(C)c2)S(=O)(=O)N=C1N1CCC(C(=O)Nc2ccc(Cl)cc2)CC1	2.1%	/	-84.2*	-29.5%	/
CCc1ccc(C2=C(C)C(N3CCC(C(=O)NCCc4ccco4)CC3)=NS2(=O)=O)cc1	6.9%	/	-62.3*	-1.1%	/
OC1CCCC1NCc1ccnc2cc(Cl)ccc12 (stereo not drawn)	/	1.0%	-5.4	-7.5%	/
CN(CCNC(=O)C1CC(=O)N(c2ccc(F)c(Cl)c2)C1)Cc1ccccc1 (stereo not drawn)	-0.8%	-28.8%	-67.3*	/	64.4%
Clc1ccccc1N1CCN(c2ncnc3nc[nH]c23)CC1	?	4.0%	5.3	-12.6%	8.91µM*
COc1cc(/C=C/C(C)=NNc2ccccc2)ccc1O	/	?	-61.3*	2.9%	/
C[C@H](CO)N1C[C@H](C)[C@@H](CN(C)Cc2ccc(C(=O)O)cc2)Oc2c(NC(=O)C3CC3)cccc2C1=O	/	-5.0%	-30.1	-9.7%	-12.1%
c1ccc(CSc2ncnc3ccccc23)cc1	-3.5%	?	-30.7	6.9%	-4.6%[2.29 µM]
COc1ccc(CN2C(=O)c3ccccc3C2c2nnnn2-c2ccc3c(c2)OCCO3)cc1 (stereo not drawn)	/	/	0.6	1.1%	/
COC(=O)Cc1ccc(NC(=O)c2ccc3c(c2)C(=O)N(CC2CCCO2)C3=O)cc1 (stereo not drawn)	-2.6%	-0.8%	-29.6	28.2µM*	16.0%
O=[N+]([O-])c1cc(C(F)(F)F)cc([N+](=O)[O-])c1N1CCN(S(=O)(=O)c2ccccc2)CC1	-5.1%	?	-16.5	?	-50.4%
Cc1ccc(Cn2nc3c(cc2=O)CCc2ccccc2-3)cc1	-4.6%	14.1µM*	-10.1	35.1%	36.9%
O=C(c1ccc2c(=O)n(-c3ccccc3)c(=S)[nH]c2c1)N1CCN(c2ccccc2)CC1	6.4%	11.2µM*	18.2	?	-6.5%
COc1cc(NC(=O)c2cc3c(C)nc4ccccc4c3o2)cc(OC)c1OC	?	?	-23.8	0.0%	158.2%
COc1ccc(S[C@]2(C(=O)N(C)C)CC(=O)N(c3ccc4ccccc4c3)[C@@H]2c2ccc(OC)cc2)cc1	/	/	19.4	/	/
CCCOc1ccc(-c2cn3ccccc3n2)cc1	?	?	-63.9*	-54.1%	2.7%
Cc1ccc(NC(=O)CN(C)C(=O)CSc2nnc(NC(C)C)s2)cc1	0.0%	-7.7%	-10.4	0.6%	2.0%
SMILES	AmpC inh detg	HCV inhibitor	HCMV inh	FMDV inh	AmpC inh no detg
COc1ccccc1NC(=O)c1cccc(S(=O)(=O)N2CCN(Cc3ccccc3)CC2)c1	?	10µM*	-8.2	-29.2%	3.8%
CCOC(=O)c1cc(C)n(Cc2cccc(OC)c2OC)c1C	-17.6%	?	-31.3	?	28.0%
CCc1nn2c(=O)c(S(=O)(=O)Nc3cccc(F)c3)c(C)nc2s1	?	2.7%	-29.8	8.1%	-25.5%
CCc1ccc2nc3nc(C)cc(C)c3c(N)c2c1	-1.2%	?	-12.1	/	-8.1%
COc1cc(OC)c(S(=O)(=O)N2CCOCC2)cc1S(=O)(=O)N1CCOCC1	?	12.4%	-30.2	-6.9%	-8.5%
CCOc1cc(N(CC)CC)ccc1/C=C(/C#N)c1nc2ccccc2[nH]1	-0.4%	2.51µM*	-24.0	-24.4%	-56.0%
O=C(NCc1nnc(SCC(=O)N2CCN(c3ccccc3)CC2)o1)c1c(F)cccc1Cl	?	-23.7%	?	?	-1.1%
CCc1[nH]nc(C(=O)NC2CCCc3c2cnn3-c2cc(C)cc(C)c2)c1C (stereo not drawn)	0.5%	-7.8%	?	27.1%	26.6%
Cc1c(C(=O)N2CCCCCC2)sc2ncnc(NCC3CCCO3)c12 (stereo not drawn)	/	/	/	6.2%	/
CCOc1nc(-c2ccc(C)cc2)ccc1-c1noc(COC)n1	-0.1%	10µM*	29.6	-3.8%	44.9%
CC(=O)c1c(C)[nH]c(C(=O)CSc2nnc(-c3ccccc3)n2Cc2ccc3c(c2)OCO3)c1C	-5.7%	?	1.7	-23.2%	-17.1%
CN(C)S(=O)(=O)c1ccc(Cl)c(NC(=O)CSc2nc3c(cc2C#N)C(=O)CCC3)c1	?	9.4%	-20.1	-16.1%	-9.1%
CCOc1ccc(C(C)=O)cc1COc1ccc(-c2nnco2)cc1	1.4%	?	14.0	-6.6%	167.4%
COc1ccccc1NC(=O)c1c(Nc2ccccc2C)sc(C(=O)Nc2cccc(Cl)c2)c1N	-5.8%	12.6µM*	-97.5*	7.94µM*	?
C=CCN(c1ccc(C(=O)Nc2ccc(C)c(C)c2)cc1)S(C)(=O)=O	-1.6%	?	-69.2*	?	-3.0%
Cc1ccc(CCNc2nc3c(S(=O)(=O)c4ccccc4)nnn3c3ccsc23)cc1	-2.8%	/	-7.6	-6.8%	/
COc1ccc(OC)c(-c2cc(C(=O)Nc3ccccc3C(N)=O)c3ccccc3n2)c1	/	10µM*	10.5	?	/
Cc1ccc(S(=O)(=O)c2c(Nc3cc(F)ccc3F)sc(C(=O)c3ccc(F)cc3)c2N)cc1	10.7%	/	-64.9*	?	/
C/C(=C\c1cccs1)C(=O)c1c(C)cc(C)[nH]c1=O	6.3%	11.2%	-12.2	43.8%	-4.4%
CC(C)Cn1c(N)c(C(=O)COC(=O)c2cc(C3CC3)nc3ccccc23)c(=O)n(C)c1=O	?	?	15.1	31.6µM*	86.7%
CCOc1ccc(CCNC(=O)Cn2nnc(-c3ccc(C(F)(F)F)cc3)n2)cc1OCC	1.8%	/	1.1	-11.8%	/
CC(=O)Oc1cc2c(cc1Cl)C1(CC(c3ccccc3Cl)O2)CC(C)(C)NC(=S)N1 (stereo not drawn)	-1.4%	10µM*	-38.3	?	-20.7%
COC(=O)/C=c1/s/c(=C(/C#N)C(=O)N2CCCCC2)n(-c2ccccc2)c1=O	-0.5%	1.6%	-68.8*	-14.9%	-10.4%
COc1ccccc1-n1c(SCC(=O)NCc2ccc3c(c2)OCO3)nc2cc([N+](=O)[O-])ccc21	-5.5%	25.1µM*	-10.9	1.5%	-34.2%
O=C(O)CCSc1ncnc2sc(-c3ccccc3)cc12	-4.5%	8.2%	?	?	-37.9%
